Assay results published in PubChem BioAssay (NCI).
About 83,000 compounds went through this panel and 20% of them were active in at least one assay; those are over-represented in the sample as a whole.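 Each cell line was grown in a 96-well plate and treated with one concentration of compound for 48 hours. Values below 10 were considered active.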 Active and inactive are the calls of the source.

System: MCF7 breast
Assay: NCI-60 one-dose screen, 48 h (100 = growth as untreated, 0 = no growth, -100 = all killed)
Conditions: 10 µM unless noted

With `N#Cc1cccc(/C=C(/C(=O)c2ccccc2)c2ccccc2)c1` as the molecule, how does the growth read?
The growth was 9.11% (active).

`CCN1C(=O)c2ccc3c4c(ccc(c24)C1=O)C(=O)N(CCCNCc1ccccc1OC)C3=O` was tested. Which growth did it give?
The growth was -25.5% (active).

Which growth does the source give for `O=C(/C=C/c1ccc(Cl)cc1)c1ccccc1` here?
Its growth is 24.1% (inactive).

How did the growth turn out when `O=C(/C(=C/c1cccc([N+](=O)[O-])c1)c1ccccc1)c1ccccc1` was run?
Its growth is 26.7% (inactive).

With `Nc1nc2ncc(CCNc3ccc(C(=O)NC(CCC(=O)O)C(=O)O)cc3)nc2c(=O)[nH]1` (configuration not stated) as the molecule, how does the growth read?
Its growth is 112% (inactive).

With `Cc1c(C(N)=O)sc2ncn(Cc3ccccc3)c(=O)c12` as the molecule, how does the growth read?
The growth was 99.8% (inactive).

`c1ccc(-c2nn[nH]n2)c(-c2ccc(CN3CCN(c4nsc5ccccc45)CC3)cc2)c1` was tested. Which growth did it give?
Its growth is 85.6% (inactive).

For `NC(=O)NN=C(C1CC1)C1CC1`, which growth is on record?
Its growth is 92.9% (inactive).

`COc1cc2c(-c3nc4cc(Cl)c(F)cc4s3)cc(=O)oc2c(C)c1OC` was tested. Which growth did it give?
The growth was -57.8% (active).

Which growth does the source give for `N#Cc1ccc(NC(=O)Nc2ccc(Oc3ccc(NC(=O)Nc4ccc(C#N)cc4)cc3)cc2)cc1` here?
The growth was 20.5% (inactive).

`CC1(C)OC(=O)C(=Cc2ccccc2Br)C(=O)O1` was tested. Which growth did it give?
The growth was 102% (inactive).

Which growth does the source give for `O=C(/C=C/c1cc2ccccc2[nH]c1=O)c1ccc(Cl)cc1` here?
The growth was 15.2% (inactive).

With `Cc1cc(N2CCOCC2)nc(N2CCOCC2)n1` as the molecule, how does the growth read?
The growth was 90.7% (inactive).

`CC/C=C\C=C/C(=O)N/C=C/CC1Cc2cccc(O)c2C(=O)O1` (configuration not stated) was tested. Which growth did it give?
The growth was 67.3% (inactive).

How did the growth turn out when `COc1ccc(-c2csc(NC(=O)c3cc(O)c(O)c(O)c3)n2)cc1` was run?
The growth was 60.6% (inactive).

Which growth does the source give for `NNC(=O)C1CC2c3ccccc3C1c1ccccc12` (configuration not stated) here?
Its growth is 101% (inactive).

Which growth does the source give for `COc1ccc(OC)c(NC(=O)c2cc3oc4ccccc4c3cc2O)c1` here?
The growth was 83.3% (inactive).

For `CCCc1cc(=O)n2c(C(=O)Nc3ccccc3OC)c(C(=O)Nc3ccc(F)cc3)sc2n1`, which growth is on record?
The growth was 52.7% [30 µM] (inactive).

`N#Cc1c2ccccc2c2n1-c1ccccc1OC(c1ccccc1)C2=O` (configuration not stated) was tested. Which growth did it give?
The growth was 72.4% (inactive).

How did the growth turn out when `CCOC(=O)/C(=C/c1ccccc1)C(=O)c1ccccc1` was run?
Its growth is 41.1% (inactive).

Which growth does the source give for `O=C(Nc1nc(-c2ccccc2)cs1)c1cc(O)c(O)c(O)c1` here?
Its growth is 58.4% (inactive).

With `COc1cc(/C=C2\CCC/C(=C\c3ccc(OCC4CO4)c(OC)c3)C2=O)ccc1OCC1CO1` (configuration not stated) as the molecule, how does the growth read?
The growth was -6.99% (active).

`C/C(=N\N1CC(=O)NC1=O)c1ccc([N+](=O)[O-])o1` was tested. Which growth did it give?
Its growth is 85.6% (inactive).

Which growth does the source give for `Cc1ccc(C(C)C)cc1NC(=O)Nc1ccc([N+](=O)[O-])cc1` here?
Its growth is -10.2% (active).

For `O=C1Cc2cc(CCn3cncn3)c(Cl)cc2N1`, which growth is on record?
The growth was 29% (inactive).

For `COc1cc(OC)c2cc(C(=O)O)c(=O)oc2c1`, which growth is on record?
The growth was 94.2% (inactive).

Which growth does the source give for `Cn1c(=O)c2nc(SCc3ccccc3)n(C)c2n(C)c1=O` here?
Its growth is 106% (inactive).

`O=C1OCCCCCCCCCC#Cc2ccccc21` was tested. Which growth did it give?
The growth was 164% (inactive).

For `COc1cc(/C=C/C(=O)c2c(-c3ccc(Cl)cc3)nc3sc(C)nn23)cc(OC)c1OC`, which growth is on record?
Its growth is 38.1% (inactive).

How did the growth turn out when `COc1cc2c(C#N)n3c(c2cc1OC)C(=O)C(c1ccccc1)Oc1ccccc1-3` (configuration not stated) was run?
Its growth is 93.9% (inactive).

`O=C(Cc1ccccn1)C(F)(F)C(F)(F)C(F)(F)F` was tested. Which growth did it give?
Its growth is 97.3% (inactive).

How did the growth turn out when `COc1cc(/C=C/C(=O)Nc2ccc3c(c2)/C(=C\c2cccn2C)C(=O)N3)cc(OC)c1OC` was run?
The growth was 1.79% (active).

`COc1cc(/C=C/C(=O)c2c(-c3ccc(F)cc3)nc3sc(C)nn23)cc(OC)c1OC` was tested. Which growth did it give?
The growth was 14.3% (inactive).

`CN(C)c1ccc(/C=C\c2ccnc3ccccc23)cc1` was tested. Which growth did it give?
The growth was 39.1% (inactive).

How did the growth turn out when `CC[C@]1(O)CC2CN(CCc3c([nH]c4ccccc34)[C@@](C(=O)OC)(c3cc4c(cc3OC)N(C)[C@H]3[C@@](O)(C(=O)OC)[C@H](OC(C)=O)[C@]5(CC)C=CCN6CC[C@]43[C@@H]65)C2)C1` (some centres not stated) was run?
Its growth is 8.22% (active).

Which growth does the source give for `CCOC(=O)c1c(C)nc(C)c(C(=O)OCC)c1-c1cccnc1` here?
The growth was 109% (inactive).

For `COc1ccc(/C=C(\C#N)c2ccccc2)cc1`, which growth is on record?
The growth was 103% (inactive).

System: HCT-116 colon
Assay: as above
Conditions: 10 µM unless noted

Which growth does the source give for `N#Cc1cccc(/C=C(/C(=O)c2ccccc2)c2ccccc2)c1` here?
Its growth is 25.6% (inactive).

With `O=C(/C=C/c1ccc(Cl)cc1)c1ccccc1` as the molecule, how does the growth read?
The growth was 54% (inactive).

How did the growth turn out when `O=C(/C(=C/c1cccc([N+](=O)[O-])c1)c1ccccc1)c1ccccc1` was run?
The growth was 8.24% (active).

For `Nc1nc2ncc(CCNc3ccc(C(=O)NC(CCC(=O)O)C(=O)O)cc3)nc2c(=O)[nH]1` (configuration not stated), which growth is on record?
Its growth is 107% (inactive).

With `Cc1c(C(N)=O)sc2ncn(Cc3ccccc3)c(=O)c12` as the molecule, how does the growth read?
Its growth is 94.7% (inactive).

With `c1ccc(-c2nn[nH]n2)c(-c2ccc(CN3CCN(c4nsc5ccccc45)CC3)cc2)c1` as the molecule, how does the growth read?
The growth was 76.9% (inactive).

Which growth does the source give for `NC(=O)NN=C(C1CC1)C1CC1` here?
The growth was 102% (inactive).

With `COc1cc2c(-c3nc4cc(Cl)c(F)cc4s3)cc(=O)oc2c(C)c1OC` as the molecule, how does the growth read?
Its growth is -2.68% (active).

How did the growth turn out when `N#Cc1ccc(NC(=O)Nc2ccc(Oc3ccc(NC(=O)Nc4ccc(C#N)cc4)cc3)cc2)cc1` was run?
Its growth is 5.73% (active).

`CC1(C)OC(=O)C(=Cc2ccccc2Br)C(=O)O1` was tested. Which growth did it give?
Its growth is 79.3% (inactive).

With `Cc1cc(N2CCOCC2)nc(N2CCOCC2)n1` as the molecule, how does the growth read?
Its growth is 92.2% (inactive).

`CC/C=C\C=C/C(=O)N/C=C/CC1Cc2cccc(O)c2C(=O)O1` (configuration not stated) was tested. Which growth did it give?
The growth was 33.8% (inactive).

`COc1ccc(-c2csc(NC(=O)c3cc(O)c(O)c(O)c3)n2)cc1` was tested. Which growth did it give?
Its growth is 49.5% (inactive).

Which growth does the source give for `COc1ccc(OC)c(NC(=O)c2cc3oc4ccccc4c3cc2O)c1` here?
The growth was 106% (inactive).

`CCCc1cc(=O)n2c(C(=O)Nc3ccccc3OC)c(C(=O)Nc3ccc(F)cc3)sc2n1` was tested. Which growth did it give?
The growth was 27.2% [30 µM] (inactive).

`N#Cc1c2ccccc2c2n1-c1ccccc1OC(c1ccccc1)C2=O` (configuration not stated) was tested. Which growth did it give?
Its growth is 11.3% (inactive).

Which growth does the source give for `CCOC(=O)/C(=C/c1ccccc1)C(=O)c1ccccc1` here?
Its growth is 39.4% (inactive).

With `O=C(Nc1nc(-c2ccccc2)cs1)c1cc(O)c(O)c(O)c1` as the molecule, how does the growth read?
Its growth is 25.9% (inactive).

Which growth does the source give for `COc1cc(/C=C2\CCC/C(=C\c3ccc(OCC4CO4)c(OC)c3)C2=O)ccc1OCC1CO1` (configuration not stated) here?
Its growth is -54.7% (active).

How did the growth turn out when `C/C(=N\N1CC(=O)NC1=O)c1ccc([N+](=O)[O-])o1` was run?
The growth was 106% (inactive).

For `Cc1ccc(C(C)C)cc1NC(=O)Nc1ccc([N+](=O)[O-])cc1`, which growth is on record?
The growth was -23.2% (active).

Which growth does the source give for `COc1cc(OC)c2cc(C(=O)O)c(=O)oc2c1` here?
Its growth is 103% (inactive).

With `Cn1c(=O)c2nc(SCc3ccccc3)n(C)c2n(C)c1=O` as the molecule, how does the growth read?
The growth was 98.9% (inactive).

How did the growth turn out when `O=C1OCCCCCCCCCC#Cc2ccccc21` was run?
Its growth is 70.4% (inactive).

`COc1cc(/C=C/C(=O)c2c(-c3ccc(Cl)cc3)nc3sc(C)nn23)cc(OC)c1OC` was tested. Which growth did it give?
The growth was 50.2% (inactive).

Which growth does the source give for `COc1cc2c(C#N)n3c(c2cc1OC)C(=O)C(c1ccccc1)Oc1ccccc1-3` (configuration not stated) here?
Its growth is 27.9% (inactive).

How did the growth turn out when `COc1cc(/C=C/C(=O)Nc2ccc3c(c2)/C(=C\c2cccn2C)C(=O)N3)cc(OC)c1OC` was run?
The growth was 37.3% (inactive).

Which growth does the source give for `COc1cc(/C=C/C(=O)c2c(-c3ccc(F)cc3)nc3sc(C)nn23)cc(OC)c1OC` here?
Its growth is 14.7% (inactive).

`CN(C)c1ccc(/C=C\c2ccnc3ccccc23)cc1` was tested. Which growth did it give?
Its growth is 62.6% (inactive).

How did the growth turn out when `COc1ccc(/C=C(\C#N)c2ccccc2)cc1` was run?
Its growth is 85.4% (inactive).
